For 22 compounds, Potency results are on record in PubChem BioAssay (NCATS).

Structures are written as SMILES. Results filed as inconclusive are left out. Active and inactive are the calls of the source. Calls come from the whole dose curve; as a rule, active = well fitted cell-killing curve with a large enough effect; inconclusive = small, poorly fitted or top-dose-only effect, or effect the other way; inactive = no such curve, though single readings can be large or run the other way.

Test [1] in a line: Quantitative High-Throughput drug screen in 47 multiple myeloma cell lines against the NCATS MIPE library collection: XG1_PLB cell viability assay (AID 1919866). Note: nearly all actives have a fitted effect of over 35% in size. The essentials: (§1)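 Readout: median RLU from CellTiter-Glo after 5 min at room temperature. Preceding step was 48 h drug treatment of 500 cells/well at 37 °C, 5% CO2, with DMSO-only and media-only control wells.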
The nature of test [2]: Quantitative High-Throughput drug screen in 47 multiple myeloma cell lines against the NCATS MIPE library collection: PE2_PLB cell viability assay (AID 1919869). Note: nearly all actives have a fitted effect of over 35% in size. The procedure, abridged:
as §1

Test [3] can be described thus: Quantitative High-Throughput drug screen in 47 multiple myeloma cell lines against the NCATS MIPE library collection: PCM6_Riken cell viability assay (AID 1919870). Note: nearly all actives have a fitted effect of over 30% in size. The procedure, abridged:
as §1

Test [4] in a line: Quantitative High-Throughput drug screen in 47 multiple myeloma cell lines against the NCATS MIPE library collection: RPMI8226_ATCC cell viability assay (AID 1919871). Note: nearly all actives have a fitted effect of over 30% in size. The essentials: as §1
A short description of test [5]: Quantitative High-Throughput drug screen in 47 multiple myeloma cell lines against the NCATS MIPE library collection: UTMC2_PLB cell viability assay (AID 1919868). Note: nearly all actives have a fitted effect of over 55% in size. Conditions: CellTiter-Glo ATP luminescence, 48 h; viability (% of DMSO control): at 45.8 µM (top of the series). The essentials: as §1
Test [6] is described as follows: Quantitative High-Throughput drug screen in 47 multiple myeloma cell lines against the NCATS MIPE library collection: OPM2_DSMZ cell viability assay (AID 1919872). Note: nearly all actives have a fitted effect of over 30% in size. The essentials: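 CellTiter-Glo luminescence (ATP) after 48 h compound exposure, 37C/5% CO2; 500 cells/well; MIPE 4.0 approved/investigational drugs pinned in; DMSO = 100%, media only = 0% viability.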

The nature of test [7]: Quantitative High-Throughput drug screen in 47 multiple myeloma cell lines against the NCATS MIPE library collection: KMS28BM_JCRB cell viability assay (AID 1919874). Note: nearly all actives have a fitted effect of over 35% in size. The essentials:
as §1

The nature of test [8]: Quantitative High-Throughput drug screen in 47 multiple myeloma cell lines against the NCATS MIPE library collection: KMS11_JCRBsus cell viability assay (AID 1919873). Note: nearly all actives have a fitted effect of over 50% in size. The procedure, abridged:
as §1
Potency is the fitted concentration of half-maximal effect.

Turning to `CC(C)(O)CC[C@@H](O)[C@](C)(O)[C@H]1CC[C@@]2(O)C3=CC(=O)[C@@H]4C[C@@H](O)[C@@H](O)C[C@]4(C)[C@@H]3CC[C@]12C`, the Potency result in test [1], in test [2], in test [3] and in test [4] was “inactive” each time.

Regarding `C[N+]1(C)[C@@H]2C[C@@H](OC(=O)C(O)(c3cccs3)c3cccs3)C[C@H]1[C@@H]1O[C@@H]12`, the Potency result in test [1], in test [5], in test [2], in test [3], in test [4] and in test [6] was “inactive” in each case. The Potency result in test [7] was “inactive”.

As for `CN(C)CC[C@H](c1ccc(Cl)cc1)c1ccccn1`, the Potency in test [1] was 6.62 µM (active). Further, the Potency entry in test [5], in test [2], in test [3] and in test [6] was “inactive” each time.

With `CN1[C@H]2CC(OC(=O)[C@@H](CO)c3ccccc3)C[C@H]1[C@H]1O[C@H]12` (some centres not stated), the Potency entry in test [1], in test [2], in test [3], in test [4], in test [6] and in test [8] was “inactive” each time. The Potency entry in test [7] is “inactive”.

With `N#Cc1ccc(COC[C@H]2O[C@@H](n3c(NCc4ccc(Cl)c(Cl)c4)nc4c(N)ncnc43)[C@@H](O)[C@@H]2O)cc1`, the Potency was 2.64 µM (active) in test [1]; 1.32 µM (active) in test [5]; 5.26 µM (active) in test [3]; 5.26 µM (active) in test [4]; 5.26 µM (active) in test [8]; 5.9 µM (active) in test [7].

Turning to `CC(=O)N[C@@H]1[C@H](O[C@@H]2c3ccc(c(Cl)c3)Oc3cc4cc(c3O[C@H]3O[C@H](CO)[C@@H](O)[C@H](O)[C@H]3NC(=O)CCCCCCCC(C)C)Oc3ccc(cc3Cl)C[C@H]3NC(=O)[C@H](N)c5ccc(O)c(c5)Oc5cc(O)cc(c5)[C@H](NC3=O)C(=O)N[C@H]4C(=O)N[C@H]3C(=O)N[C@@H]2C(=O)N[C@@H](C(=O)O)c2cc(O)cc(O[C@H]4O[C@H](CO)[C@@H](O)[C@H](O)[C@H]4O)c2-c2cc3ccc2O)O[C@H](CO)[C@@H](O)[C@@H]1O`, the Potency entry in test [1], in test [5], in test [2], in test [3], in test [4] and in test [8] was “inactive” each time.

For the compound `CC(C)(O)[C@H]1CC[C@@](C)([C@H]2[C@@H](O)C[C@@]3(C)[C@@H]4C[C@H](O[C@@H]5O[C@H](CO)[C@@H](O)[C@H](O)[C@@H]5O)[C@H]5C(C)(C)[C@@H](O[C@@H]6OC[C@@H](O)[C@H](O)[C@@H]6O)CC[C@@]56C[C@@]46CC[C@]23C)O1`, the Potency entry in test [1], in test [5], in test [3], in test [4], in test [6] and in test [8] was “inactive” in each case. Also, the Potency result in test [7] is “inactive”.

As for `CN1CCc2c(c3ccccc3n2Cc2ccc(C(=O)NO)cc2)C1`, the Potency in test [1] was 11.8 µM (active); in test [5] it was 2.64 µM (active); in test [2] it was 23.5 µM (active); in test [3], 16.6 µM (active); in test [8], 20.9 µM (active).

Take `CCn1c(=O)c2c(nc(C=Cc3ccc(OC)c(OC)c3)n2C)n(CC)c1=O`: the Potency result in test [1], in test [5], in test [3], in test [8] and in test [7] was “inactive” each time. In test [2], the Potency was 14.8 µM (active).

On to `Cn1cc(C=CC(=O)c2cccc(F)c2)cc1C=CC(=O)NO`, for which the Potency in test [1] was 5.9 µM (active); in test [2] it was 20.9 µM (active); in test [3], 18.7 µM (active); in test [6], 23.5 µM (active); in test [8], 14.8 µM (active). Further, the Potency result in test [4] was “inactive”.

For the compound `N#CC(=C(N)Sc1ccc(N)cc1)c1ccccc1C(F)(F)F`, the Potency in test [1] is 2.96 µM (active); in test [2] it was 2.96 µM (active); in test [4], 13.2 µM (active). The Potency result in test [3], in test [6] and in test [7] was “inactive” each time.

In the case of `Cc1[nH]c(C=C2C(=O)Nc3ccccc32)c(C)c1CCC(=O)O`, the Potency was 2.96 µM (active) in test [1]; 0.935 µM (active) in test [5]; 9.35 µM (active) in test [2]; 10.5 µM (active) in test [3]; 14.8 µM (active) in test [7].

For `CCNC(=O)Nc1ccc(-c2nc3c(c(N4CCOC[C@H]4C)n2)CCN(C2COC2)C3)cc1`, the Potency in test [1] was 0.526 µM (active); in test [5], 1.18 µM (active); in test [2] it was 1.18 µM (active); in test [3], 1.32 µM (active); in test [4] it was 0.743 µM (active); in test [6], 1.66 µM (active). Further, in test [7], the Potency is 0.526 µM (active).

For the compound `C=C(C)[C@@H]1CC[C@]2(C)CC[C@]3(C)[C@H](CC[C@@H]4[C@@]5(C)CC[C@H](O)C(C)(C)[C@H]5CC[C@]43C)[C@@H]12`, the Potency result in test [1], in test [5], in test [2], in test [3], in test [6] and in test [8] was “inactive” in each case.

As for `C#CCC(Cc1cnc2nc(N)nc(N)c2n1)c1ccc(C(=O)N[C@@H](CCC(=O)O)C(=O)O)cc1` (some centres not stated), the Potency in test [1] was 0.059 µM (active); in test [5], 0.372 µM (active); in test [2] it was 0.418 µM (active); in test [6], 0.0332 µM (active); in test [8] it was 0.0935 µM (active); in test [7], 0.0332 µM (active). In addition, the Potency result in test [4] is “inactive”.

As to `Cc1cc(O)c2c(c1)C(=O)c1cccc(O)c1C2=O`, the Potency entry in test [1], in test [2], in test [3], in test [4], in test [6] and in test [8] was “inactive” in each case. Further, the Potency entry in test [7] was “inactive”.

In the case of `COC1=C(OC)C(=O)C(CC=C(C)CCC=C(C)CCC=C(C)CCC=C(C)CCC=C(C)CCC=C(C)CCC=C(C)CCC=C(C)CCC=C(C)CCC=C(C)C)=C(C)C1=O`, the Potency result in test [1], in test [5], in test [2], in test [3] and in test [6] was “inactive” throughout.

Consider `C[C@]12C=CC(=O)N[C@@H]1CC[C@H]1[C@H]3CC[C@@H](C(=O)Nc4cc(C(F)(F)F)ccc4C(F)(F)F)[C@@]3(C)CC[C@@H]12`, for which the Potency in test [1] was 13.2 µM (active); in test [3] it was 4.69 µM (active); in test [6], 10.5 µM (active). In addition, in test [5], the Potency result was “inactive”.

Take `c1ccc2c(Oc3nc(Nc4ccc(N5CCOCC5)cc4)c4ncn(C5CCCCC5)c4n3)cccc2c1`: the Potency in test [1] was 18.7 µM (active). The Potency entry in test [2], in test [3], in test [4] and in test [6] was “inactive” throughout.

On to `FC(F)(F)c1ccc(Nc2nc3ccc(Oc4ccnc(-c5ncc(C(F)(F)F)[nH]5)c4)cc3[nH]2)cc1`, for which the Potency in test [1] is 14.8 µM (active); in test [2] it was 26.4 µM (active); in test [3] it was 18.7 µM (active); in test [4] it was 26.4 µM (active).

Turning to `C[C@H]1[C@@H](OC(=O)CCC(=O)O)O[C@@H]2O[C@@]3(C)CC[C@@H]4[C@H](C)CC[C@@H]1[C@@]24OO3`, the Potency in test [1] is 10.5 µM (active); in test [5] it was 4.69 µM (active); in test [2], 5.26 µM (active); in test [3] it was 5.9 µM (active); in test [8] it was 1.32 µM (active); in test [7] it was 14.8 µM (active).

In the case of `CC(Oc1ccc(O)cc1)(P(=O)(O)O)P(=O)(O)O`, the Potency entry in test [1], in test [3], in test [4], in test [6] and in test [8] was “inactive” throughout. Moreover, in test [2], the Potency is 2.35 µM (active).
